Methyltransferases: Primary Screen for Target Class Profiling of Small Molecule Inhibitors of Methyltransferases; purified enzyme, MTase-Glo SAH luminescence; stronger effect = lower value; hit rate 3.9% among 25,000; calls only at 40 µM; call rule not given here
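Each enzyme was reacted with SAM and its substrate, with compounds tested once at 40 uM; SAH formed was read by MTase-Glo luminescence.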
* = called active by the depositor; i = inactive; + = active, no number; ! = repeats disagree. Shown is part of a subset that was picked to be rich in hits. % is set by controls: 0 for no effect and ±100 for the full control effect.

SMILES | Methyltransferases
CC(C)CCn1c(=O)c2ccccc2n2c(SCc3cccc(F)c3)nnc12 | i
CN(C)[C@@H]1C[C@@H](CO)N(C(=O)c2csc3nc(-c4ccccc4Cl)cn23)C1 | i
COCCCNC(=O)C1(C)Cn2nc(-c3ccccc3)cc2C(=O)N1Cc1cccc(OC)c1 (stereo not drawn) | i
CC(C)(O)C(=O)N1CCN(c2ccc(C(F)(F)F)c(C3=C(c4c[nH]c5ccccc45)C(=O)NC3=O)c2)CC1 | +
Nc1nccc(Oc2ccc(NC(=O)c3c[nH]cc(-c4ccc(F)cc4)c3=O)cc2F)c1Cl | +
CC(C)CCNC(=O)C1(C)Cn2nc(C(=O)NCc3ccccc3F)cc2C(=O)N1C (stereo not drawn) | i
COc1ccc(-c2cc3n(n2)CC(C)(C(=O)NCc2ccccc2OC)N(Cc2ccccc2)C3=O)cc1 (stereo not drawn) | i
CCOC(=O)[C@@H](N)Cc1ccc(-c2cc(O[C@H](c3ccc(Cl)cc3-n3ccc(C)n3)C(F)(F)F)nc(N)n2)cc1 | +
O=C(C1CCCN1C(=O)c1ccccc1Cl)N1CCC(c2nc3ccncc3[nH]2)CC1 (stereo not drawn) | i
CC1CCN(S(=O)(=O)c2ccc3c(ccn3CCC(=O)N3CC(C)CC(C)C3)c2)CC1 (stereo not drawn) | i
Cc1ccc(NS(=O)(=O)c2ccc3[nH]c4c(c3c2)CCCC4)cc1C | i
OC[C@H]1O[C@@H](n2cnc3c(NC4CCCCC4)ncnc32)[C@H](O)[C@@H]1O | i
CCC(C)NC(=O)c1ccc2c(=O)n(Cc3ccccc3)c3nn(Cc4ccc(C)cc4)c(=O)n3c2c1 (stereo not drawn) | i
CCCN1C(=O)c2c(C(=O)NCCc3cccs3)ncn2CC1(C)C(=O)NCc1ccc(F)cc1 (stereo not drawn) | i
Nc1nc(Nc2ccc3c(c2)CCC(N2CCCC2)CC3)nn1-c1cc2c(nn1)-c1ccccc1CCC2 (stereo not drawn) | +
Cc1ccccc1NC(=O)CSc1nnc2[nH]c(=O)c(C(C)(C)C)nn12 | i
CCC(C(=O)NCc1cccc(Cl)c1)n1ccc2cc(S(=O)(=O)N3CCCCC3)ccc21 (stereo not drawn) | i
COc1cc2c(cc1-c1c(C)noc1C)ncc1[nH]c(=O)n([C@H](C)c3ccccn3)c12 | +!
CC1=C(C(=O)OC2CCCCC2)C(c2ccc([N+](=O)[O-])cc2)C2=C(CC(C)(C)CC2=O)N1 (stereo not drawn) | +
COc1ccccc1CN1C(=O)c2cc3ccccc3n2CC1(C)C(=O)NC1CCCCC1 (stereo not drawn) | i
Cc1ccc(CN2C(=O)c3cc4sccc4n3CC2(C)C(=O)NC2CCCCCCC2)cc1 (stereo not drawn) | i
COc1cccc(CN2C(=O)c3cc4sccc4n3CC2(C)C(=O)NC2CCCC2)c1OC (stereo not drawn) | i
Cc1cccc(NC(=O)c2ncn3c2C(=O)N(C2CC2)C(C)(C(=O)NCc2ccc(F)cc2)C3)c1C (stereo not drawn) | i
C=C1C(=O)OC2C1CCC1(C)C(O)CCC(=C)C21 (stereo not drawn) | +
CCOCCCNC(=O)CCc1nnc2n(Cc3ccc(F)cc3)c(=O)c3ccccc3n12 | i
SMILES | Methyltransferases
Cc1ccc(C(C)C)c(O[C@@H]2O[C@H](CO)[C@@H](O)[C@H](O)[C@H]2O)c1 | i
CS(=O)(=O)NC1CCN(c2cc(C3CC(N)C3)nc(N)n2)CC1 (stereo not drawn) | i
CCCCCCN(CCC(=O)NCCc1ccccc1)C(=O)c1cc(C)oc1C | i
O=C(CCc1nnc2n(Cc3ccc(F)cc3)c(=O)c3ccccc3n12)NCCc1ccccc1 | i
CSc1ccc(CCN2C(=O)Cn3cccc3C2C(=O)NC2CCC(C)CC2)cc1 (stereo not drawn) | i
CCCn1c(=O)c2ccc(C(=O)NCC(C)C)cc2n2c(=O)n(CC(=O)Nc3ccccc3CC)nc12 | i
COc1cccc(CN2C(=O)c3cc4occc4n3CC2(C)C(=O)NC2CCCCCCC2)c1OC (stereo not drawn) | i
CC1(C(=O)NC2CCCCCC2)Cn2c(ccc2-c2ccco2)C(=O)N1CCc1ccco1 (stereo not drawn) | i
CCC(C)NC(=O)c1ccc2c(=O)n(C3CC3)c3nn(CC(=O)NC(C)C)c(=O)n3c2c1 (stereo not drawn) | i
COCCN(C)C[C@H]1C[C@@H](CO)CN(C(=O)c2ccc(C)c(Cl)c2)C1 | i
C[C@]1(C2CCCC2)Cc2cc(OCC(=O)O)c(Cl)c(Cl)c2C1=O | +
NC(=O)c1cnc(-c2ccc(C3(N)CCC3)cc2)c(-c2ccccc2)c1 | +
Cc1noc(C)c1CCNC(=O)c1ncn2c1C(=O)N(C1CC1)C(C)(C(=O)NCc1ccccc1Cl)C2 (stereo not drawn) | i
CCCn1c(=O)c2ccc(Cl)cc2n2c(SCc3ccccc3)nnc12 | i
COc1ccc(NC(=O)N2CCn3cccc3C2C)cc1OC (stereo not drawn) | i

High-throughput results deposited in PubChem BioAssay by National Center for Advancing Translational Sciences (NCATS).
